nsP2pro inh – CHIKV nsP2 protease inhibition, primary qHTS | Q8JUX6 | FRET peptide cleavage, nsP2pro, fluorescence 1 h | Potency, µM (highest dose often 24.9 µM), for the others: top-dose activity change, negative = inhibition, hits mostly inhibitors | actives 1.1% (n = 31,000) | AID 1964107; note: nearly all actives have a fitted effect of over 60% in size
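Enzyme 150 nM, substrate 2.5 uM (both final); Tris-HCl 10 mM pH 8.0 + 0.01% Tween 20; cpd up to 25 uM, 7 pts; 15 min preinc., 1 h RT; fluorescence ex 525/em 598.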
nsP2 cell sec – cell-based CHIKV nsP2 protease inhibition, secondary; Potency, µM (doses to about 51.1 µM), for inactives: at the highest dose activity change, negative = inhibition, usual class: inhibitors; actives 10% (n = 450); cell-based CHIKV nsP2 protease reporter assay; shares compounds with nsP2pro inh; note: nearly all actives have a fitted effect of over 70% in size
CHIKV NSP2 FL – inhibits full-length CHIKV NSP2 enzyme | shares compounds with nsP2pro inh | Full-length CHIKV NSP2 protease enzymatic counterscreen | Potency, µM (top dose mostly 50.7 µM), inactives show at the top dose activity change, negative = inhibition, hits mostly inhibitors | actives 39% (n = 410) | AID 1964101; note: nearly all actives have a fitted effect of over 65% in size
Furin counter – selectivity counter-screen for CHIKV nsP2 protease inhibitors: human furin; shares compounds with nsP2pro inh; Recombinant human furin enzymatic counterscreen, fluorogenic substrate; AID 1964102; Potency, µM (top dose mostly 50.6 µM), for the others: at the highest dose activity change, negative = inhibition, usual class: inhibitors; actives 6% (n = 410)
NS23 peptide cs – selectivity test for CHIKV nsP2 protease inhibitors: endogenous NS2/3 peptide; shares compounds with nsP2pro inh; Purified CHIKV nsP2 protease, endogenous NS2/3 peptide cleavage; Potency, µM (highest dose often 51 µM), for inactives: top-dose activity change, negative = inhibition, hits mostly inhibitors; actives 34% (n = 410); AID 1964103; note: nearly all actives have a fitted effect of over 55% in size
Papain counter – papain protease inhibition, counterscreen for nsP2pro inhibitors | shares compounds with nsP2pro inh | purified papain protease activity, enzymatic inhibition | actives 5% (n = 410) | Potency, µM (series often up to 51 µM), for the others: top-dose activity change, negative = inhibition, most hits filed as inhibitors | AID 1964104
Target sequence (P00784 whole entry, looked up): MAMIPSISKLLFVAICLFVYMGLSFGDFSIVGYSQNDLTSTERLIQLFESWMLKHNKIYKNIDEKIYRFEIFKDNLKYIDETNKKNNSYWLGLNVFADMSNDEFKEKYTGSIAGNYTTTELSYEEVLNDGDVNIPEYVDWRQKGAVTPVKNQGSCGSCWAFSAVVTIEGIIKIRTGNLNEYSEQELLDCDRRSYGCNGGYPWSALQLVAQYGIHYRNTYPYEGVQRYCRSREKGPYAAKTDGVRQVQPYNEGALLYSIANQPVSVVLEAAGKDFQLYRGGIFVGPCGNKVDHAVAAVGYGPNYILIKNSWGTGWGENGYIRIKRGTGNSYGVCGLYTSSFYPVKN
nsP2pro confirm – CHIKV nsP2 protease inhibition, confirmatory qHTS; shares compounds with nsP2pro inh; CHIKV nsP2 protease enzymatic activity, qHTS; Potency, µM (highest dose often 25.5 µM), for the others: at the highest dose activity change, negative = inhibition, hits mostly inhibitors; actives 43% (n = 410); AID 1964105; note: nearly all actives have a fitted effect of over 75% in size
HCV NS3 counter – HCV NS3/4A protease inhibition, counterscreen; shares compounds with nsP2pro inh; HCV NS3/4A protease biochemical counterscreen; Potency, µM (highest dose often 50.9 µM), usual class: inhibitors; actives 20% (n = 410); AID 1964106; note: nearly all actives have a fitted effect of over 55% in size
* = called active by the depositor; i = inactive; u = inconclusive; ! = not confirmed by another sample; [ ] = remark or other dose. Shown is part of a subset that was picked to be rich in hits. Calls come from the whole dose curve. % is set by controls: 0 for no effect and ±100 for the full control effect; potency is the fitted concentration of half-maximal effect.

SMILES | nsP2pro inh | others
COc1cccc(-c2nc(-c3cccc(C(=O)O)c3)no2)c1 | i
Cc1noc(C)c1[S+](=O)([O-])N1CC(Oc2ccc(F)cc2F)C1 | 3%
CC1C2=CC(=O)OC2(O)CC2C1CCC1C(C)(C)CCC(O)C21C (stereo not drawn) | -1%
Cc1ccc(OCCn2c(CCNC(=O)COc3ccccc3Br)nc3ccccc32)cc1 | -8%
CC(C)n1nc(C#Cc2ccccc2)c2c(N)ncnc21 | 4.4µM* | nsP2 cell sec=87%;CHIKV NSP2 FL=u;Furin counter=u;NS23 peptide cs=u;Papain counter=39%;nsP2pro confirm=8µM*;HCV NS3 counter=u
COc1ccc(CNc2nc(N3CCCC3CO)ncc2C(=O)NCc2ncccn2)cc1Cl (stereo not drawn) | 1%
CCCCCC[C@@H](O)C/C=C\CCCCCCCC(=O)O | -14%
O=C(Nc1ccc(Br)c(Br)c1)Nc1cccc(-c2ccncc2)n1 | -6%
Cc1ccc(NS(=O)(=O)c2cc3c(cc2N2CCCC2)NC(=O)CC3)cc1C | -13%
O=C(O)c1ccnc2cc(C(OCC3CCC(F)(F)CC3)c3ccccc3Cl)[nH]c12 (stereo not drawn) | -3%
CC(=O)Nc1nc(-c2ccc3c(c2)CCN3C(=O)c2ccccc2C)c(C)s1 | -18%
NC(=O)c1cccc2[nH]c(-c3ccc([C@@H]4CCCN4)cc3F)nc12 | -8%
O=C(c1ccncc1)N1CC2CCC(C1)N2Cc1ccc(-c2cccs2)cc1 | 3%
C[C@H](O)[C@H](O)/C=C/c1cccc(O)c1CO | -9%
COc1ccc(NC(=O)c2ccc3nc(CCc4ccccc4)oc3c2)cc1 | 15%
C/C=C/c1ccc(O)c(OC)c1 | u | nsP2 cell sec=-5%;CHIKV NSP2 FL=18µM*;Furin counter=-11%;NS23 peptide cs=u;Papain counter=-6%;nsP2pro confirm=5µM*;HCV NS3 counter=u
COc1ccc(O)c(CNc2ccc(S(=O)(=O)Nc3nccs3)cc2)c1 | i
Fc1ccc(OC2CN(CC3CCCCC3)C2)c(F)c1 | i
CS(=O)(=O)c1ncc(Cl)c(C(=O)N2CCN(c3cccc(Cl)c3)CC2)n1 | 1.6µM* | nsP2 cell sec=1.5µM*;CHIKV NSP2 FL=5.8µM*;Furin counter=4%;NS23 peptide cs=8.2µM*;Papain counter=-3%;nsP2pro confirm=4.5µM*;HCV NS3 counter=i
CCc1nc2c(c(-c3ccc(O)cc3)n1)CCN(Cc1ccc(F)cc1)CC2 | 4%
COc1ccc(-c2nc(-c3ccccc3)c(NCc3ccccc3)o2)cc1 | 7%[5.1 µM]
CC(=O)Oc1cc2c(s1)CCN(C(C(=O)C1CC1)c1ccccc1F)C2 (stereo not drawn) | u | nsP2 cell sec=2%;CHIKV NSP2 FL=u;Furin counter=-10%;NS23 peptide cs=u;Papain counter=u;nsP2pro confirm=u;HCV NS3 counter=i
O=[S+]([O-])(Nc1ccccc1)c1ccc(NCc2ccc(Cl)cc2O)cc1 | -16%
Cc1ccc(-n2nc(C)c([C@@H]3C=C[C@@H](NC(=O)NC(C)C)C3)c2C)cc1Cl | -5%[39.2 µM]
CC(=O)N1CCN(c2ccc(C(=O)N3CCN(Cc4ccccc4)CC3)nn2)C(=O)C1 | 3.5µM* | nsP2 cell sec=20%;CHIKV NSP2 FL=7.3µM*;Furin counter=-13%;NS23 peptide cs=15µM*;Papain counter=-4%;nsP2pro confirm=8µM*;HCV NS3 counter=5.2µM*
SMILES | nsP2pro inh | others
CCc1nccc(-c2c(-c3ccccc3)ncn2CC(O)c2ccccc2)n1 (stereo not drawn) | 4%
O[C@@H]1C[C@@H](c2nnc3n2CCN(C2CCCCC2)C3)N(Cc2cccnc2)C1 | -22%
CC(C)(C)n1nc(Cc2cccc([N+](=O)[O-])c2)c2c(N)ncnc21 | i
CCCCC[C@H](O)/C=C/[C@@H]1[C@@H](C/C=C/CCCC(=O)O)[C@@H](O)C[C@H]1O | 10%
O=C(O)/C=C/c1ccc(O)c(O)c1 | u | nsP2 cell sec=-8%;CHIKV NSP2 FL=-22%;Furin counter=-2%;NS23 peptide cs=3%;Papain counter=-8%;nsP2pro confirm=-5%;HCV NS3 counter=u
Cc1ccc(Nc2ncc(C(=O)N3CCN(c4cccc(Cl)c4)CC3)c3ccccc23)cc1Cl | -20%
O=C1COCC2(CN(CCC(F)(F)F)C2)CN1Cc1cccc(OC(F)(F)F)c1 | -5%[39.2 µM]
CC(=O)OC1C(O)C2C(C)C3=CC(=O)OC3(O)CC2C2(C)CCCC(C)(CO)C12 (stereo not drawn) | -3%[10 µM]
C=C(C)C(=O)O[C@H]1[C@H]2C(=C)C(=O)O[C@@H]2/C=C(\CO)CC/C=C(/C=O)[C@@H]1O | -12%
Cc1nnc(-c2ccccc2[N+](=O)[O-])n1CCCn1ccnc1 | i
COCC(=O)N1CCC(Oc2ccccc2C(=O)N(C)Cc2ncccc2C)CC1 | i
O=c1c2ccccc2[se]n1-c1ccccc1 | 4.4µM* | nsP2 cell sec=u;CHIKV NSP2 FL=u;Furin counter=2.1µM*;NS23 peptide cs=9.2µM*;Papain counter=-11%;nsP2pro confirm=2.2µM*;HCV NS3 counter=3.7µM*
C=C1CC23CC1CCC2C12OC(=O)C(C)(C(O)CC1O)C2C3C(=O)O (stereo not drawn) | u | nsP2 cell sec=5%[33.5 µM];CHIKV NSP2 FL=1%[33.5 µM];Furin counter=2%[33.5 µM];NS23 peptide cs=-5%[33.5 µM];Papain counter=-6%[33.5 µM];nsP2pro confirm=-20%[16.7 µM];HCV NS3 counter=i
COCCNC(=O)Nc1ccc2nc(-c3cccs3)c(-c3cccs3)nc2c1 | u | nsP2 cell sec=-4%;CHIKV NSP2 FL=34%;Furin counter=-10%;NS23 peptide cs=-10%;Papain counter=49%;nsP2pro confirm=8%;HCV NS3 counter=i
COc1ccc(S(=O)(=O)Nc2cccnc2Nc2ccc(O)cc2)cc1 | u | nsP2 cell sec=-8%;CHIKV NSP2 FL=8%;Furin counter=-13%;NS23 peptide cs=i;Papain counter=-9%;nsP2pro confirm=1%;HCV NS3 counter=i
Cc1c(Cl)cccc1NC(=O)c1cc2sccc2n1Cc1ccc(F)cc1 | 7.9µM* | nsP2 cell sec=u;CHIKV NSP2 FL=5.8µM*;Furin counter=-18%;NS23 peptide cs=16µM*;Papain counter=-8%;nsP2pro confirm=8µM*;HCV NS3 counter=8.2µM*
